Measured values published in ChEMBL document CHEMBL3433997, “St. Jude Leishmania screening dataset” (2016).

target: Glucose transporter (Leishmania mexicana) (UniProt O61059); test: ST_JUDE_LEISH: Cytotoxicity at 2uM final concentration against transgenic Leishmania Mexicana promastigotes LmGT2 that are glucose transport deficient and complemented with the L. Mexicana glucose transporter 2. Activity is measured by DNA content using SYBR green in vitro; type: functional

Compound | inhibition [%]
COc1ccc(CCc2ccc(-c3c(C)[nH]c(C)c(Cl)c3=O)cc2)cc1OC | 10.6
COc1cc2/c(=N/c3ccc(Br)cc3F)nc[nH]c2cc1OCC1CCN(C)CC1 | 0.95
OC1CCCN(Cc2ccc(-c3ccc(-c4nc5ccccc5[nH]4)cc3)cc2)C1 (stereo not given) | 5.37
Cc1cccc2nc(-c3ccc(-c4ccc(CNC(C)C)cc4)cc3)[nH]c12 | 15.7
CCN1CCC(N(Cc2ccc(-c3ccc(C(F)(F)F)s3)cc2)C(=O)Cn2c(CCc3cccc(F)c3F)nc(=O)c3ccccc32)CC1 | 5.76
CCc1c(CCNCCCCCCNCCc2ccc([N+](=O)[O-])cc2)ccc(O)c1O | 0.31
CC(C)NCc1ccc(-c2ccc(-c3nc4cc(C(F)(F)F)ccc4[nH]3)s2)cc1 | 15.3
Oc1cccc(-c2cnc3ccc(NCc4ccc(F)cc4)nn23)c1 | -1.63
COc1ccc2nccc([C@@H](O)CN3CCC(NC(=O)Cc4cc5ccccc5s4)CC3)c2c1 | 1.96
CCNc1cc(C)nc(Nc2ccc(NC(=O)c3ccccc3)cc2)n1 | 3.79
O=C(Nc1ccnc(N2CC3CC2CN3Cc2cccc(O)c2)c1)c1ccc(F)cc1 (stereo not given) | 1.75
CN1CCN(CCCN(Cc2csc(-c3ccc(CNCc4ccccc4)cc3)n2)S(=O)(=O)c2ccc(F)cc2)CC1 | 10.1
COCCCN=C(S)NN=C(C)c1ccccn1 | 0
O=C(NCCCCN1CCC(c2ccc3c(c2OCCCO)CCCC3)CC1)c1ccc(-c2ccc(C(F)(F)F)cc2)cc1 | 2.9
CCNc1cc(C(=O)N[C@@H](Cc2ccccc2)[C@H](O)CNC(C)(C)c2cccc(OC)c2)cc(N2CCCC2=O)c1 | -0.62
CCC1CCCCN1S(=O)(=O)c1ccc(OC)c(N2CCN(C(=O)C(Cl)(Cl)Cl)CC2)c1 (stereo not given) | 6.44
CCC(CC)n1c(COC)cc2c3c(N)nc(N)nc3ccc21 | 37.3
Cc1[nH]c2c(C)cccc2c1C1CCN(CCC2CCN(C(=O)/C=C/c3ccc(Cl)c(Cl)c3)CC2)CC1 | 2.49
O=C(NC1CCN(c2ccnc3ccccc23)C1)c1cccc(C(F)(F)F)c1 (stereo not given) | 1.91
CC(CN(C)C)Oc1ccc2nc(-c3cccc(OCc4ccccc4)c3)[nH]c2c1C#N (stereo not given) | 0.08

Compound | inhibition [%]
CCc1sc(-c2cc(Cl)ccc2OC)nc1C(=O)NCCN1CCCCC1 | 4.96
CN(C)CCC(O)C=C(c1ccc(Cl)cc1)c1ccc(Cl)cc1 (stereo not given) | 4.86
CCCCCCN1CCC(NCc2ccc(C)cc2)CC1 | 17.6
Cc1cccc2nc(-c3cccc(-c4cccc(NC(=O)c5cn(C)c(=O)n5C)c4)c3)[nH]c12 | -0.64
CC(CCCCC(=O)Nc1ccc(C(F)(F)F)cc1)NCC(O)c1cccc(Cl)c1 (stereo not given) | 1.56
Cc1cc(N2CCCC2)nc(Nc2ccc(NC(=O)c3ccc4c(c3)OCO4)cc2)n1 | 5.78
CC(NC(=O)c1cc(-c2ccccc2)nc2c1cnn2C(C)C)C1CC1 (stereo not given) | 0.29
c1ccc2c(NCCc3c[nH]cn3)c3ccccc3nc2c1 | 2.23
CCN1CCN(CCCCNc2c3ccccc3nc3ccccc23)CC1 | 10.7
CCC(CN1C(=N)NC(c2ccccc2)(c2ccccc2)C1=O)c1ccccc1 (stereo not given) | 0.9
Cc1cccc2nc(-c3ccc(-c4cccc(CN5CCN(CCO)CC5)c4)cc3)[nH]c12 | 4.22
C=CCC(C)n1ncc2c3c(N)nc(N)nc3ccc21 (stereo not given) | -0.24
Cc1cc(C)c(CON2C(=N)N=C(N)NC2(C)C)cc1C | -0.63
Cc1nc2nc(N)nc(N)c2c(C)c1Cc1ccc(N)cc1 | 1.88
COc1ccccc1C1CCN(C2CCC(NC(=O)/C=C/c3cc(C(F)(F)F)cc(C(F)(F)F)c3)CC2)CC1 (stereo not given) | -2.77
O=C(NCCNc1ccnc(Nc2ccc(F)cc2)n1)c1cc2ccccc2s1 | 0.69
Oc1ccc(CCNCCCCCCNCCc2ccc(-c3ccccc3)cc2)cc1O | 1.57
CC(C)N1CCC(N(Cc2ccc(-c3ccc(Cl)cc3)cc2)C(=O)Cn2c(CCc3cccc(F)c3F)nc(=O)c3ccccc32)CC1 | 3.03
COc1ccccc1/C=C/C(=O)NC1CCC(CCN2CCc3ccc(-c4cc(C)no4)cc3CC2)CC1 (stereo not given) | 9.56
COc1ccc2nc(/N=C3\NC(c4ccccn4)(c4ccccn4)C(=O)N3C)[nH]c2c1 | 9.86
